Measurements from the supplement of paper PMC10338343.
± gives the standard deviation.

Experiments:
[1] = system: MILI (PIWIL2) piRISC loaded with piRNA #1 (26 nt); test: pre-steady-state target cleavage rate (min^-1); guide: piRNA #1 5'p-UGAGGUAGUAGGUUGUAUAGUAUCCA; higher = faster piRNA-guided slicing of the target; details: auxiliary factor: 500 nM mouse GTSF1;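 further: 1 nM active piRISC with 0.1 nM target library at 33 °C single turnover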
How it was run: (§1)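 In this Cleave-'n-Seq assay, uncleaved targets were sequenced and normalised to depth and to weakly complementary targets. They came from a transcribed, DNA-blocked target RNA library […] mixed with 1 nM active affinity-purified piRISC carrying one synthetic guide, with or without 500 nM GTSF1 partner protein, in HEPES–potassium acetate buffer at 33 °C for 0–8 or 0–960 min. After three trials were pooled and k3 was capped at 0.0001 min^-1, the pre-steady-state cleavage rate was obtained from a burst-and-steady-state fit.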

[2] = system: EfPiwi piRISC loaded with piRNA #1 (26 nt); test: pre-steady-state target cleavage rate (min^-1); auxiliary factor: 500 nM Ephydatia muelleri Gtsf1; guide: piRNA #1 5'p-UGAGGUAGUAGGUUGUAUAGUAUCCA; MIWI and MILI are mouse PIWI proteins and EfPiwi is from a freshwater sponge; tags in brackets are library labels; higher = faster piRNA-guided slicing of the target
How it was run: as §1

GGAGACCUAACUAUACAACCUACUUCCUGA
pre-steady-state target cleavage rate [1]: 0.0081 ± 0.0069 | pre-steady-state target cleavage rate [2]: 0.00376 ± 0.0037

GGAGACCAUUCUAUACAACGUACUACCUCA
pre-steady-state target cleavage rate [1]: 0.0141 ± 0.0029 | pre-steady-state target cleavage rate [2]: 0.00402 ± 0.0025

GGAGACCAUACUAUACAACCUAGUACCUCA
pre-steady-state target cleavage rate [1]: 0.0657 ± 0.013 | pre-steady-state target cleavage rate [2]: 0.00446 ± 0.0014
